PubChem BioAssay AID2315 (National Center for Advancing Translational Sciences (NCATS), 2010)
Among all 290,000 compounds or so, about 27,000 (9.3%) were called active. The list comes from a sample in which actives are over-represented; it also holds similar structures and randomly drawn compounds. Values without a mark were called inactive. No stated cut-off is given here; in the data, active means inhibition mostly above about 28% (no sharp cut-off); inactive means mostly below about 43%.

experiment: A qHTS for Small Molecule Inhibitors of Shiga Toxin; details: Vero cells, Shiga toxin protein synthesis inhibition reporter; at 38.7 µM, active compounds read high; further: 0% is about no effect

Row | SMILES | inhibition
1 | CCN(CC)S(=O)(=O)c1ccc(N2CCOCC2)c(NC(=O)C2COc3ccccc3O2)c1 (stereo unspecified) | 4.87%
2 | N=c1oc2ccccc2cc1C(=O)N/N=C/c1ccccc1 | 76.3% (active)
3 | CN(c1ccccc1)c1ccc(/C=c2\s/c(=C(/C#N)C(=O)C(C)(C)C)n(Cc3ccco3)c2=O)cc1 | -15.7%
4 | CCOCCCn1c(SCC(=O)Nc2cc(OC)ccc2OC)nc2ccccc2c1=O | -1.05%
5 | NS(=O)(=O)c1ccccc1NC(=O)c1c(O)c2ccccc2[nH]c1=O | 86% (active)
6 | N#Cc1c(-c2ccccc2)nc(SCc2ccc([N+](=O)[O-])cc2)[nH]c1=O | -3.91%
7 | CCN(CC)CCN1C(=O)C2C(C(=O)Nc3ccc(Br)cc3)C3C=CC2(O3)C1C(=O)NC1CCCCC1 (stereo unspecified) | -12%
8 | COC(=O)c1sc2ncccc2c1OCc1ccc(Cl)cc1Cl | 6.72%
9 | COC(=O)c1cc(OCC(=O)NC2CCCc3ccccc32)cc(C(=O)OC)c1 (stereo unspecified) | -5.73%
10 | COc1ccccc1-c1nnc(SCC(=O)Nc2cc(C)on2)o1 | 18.4%
11 | CCOC(=O)C1=C(c2ccccc2)NC(=S)NC1c1ccc(Cl)cc1 (stereo unspecified) | -13.4%
12 | Cc1[nH][nH]c(=O)c1N=Nc1ccccc1 | -4.84%
13 | CC(C)CNS(=O)(=O)c1ccc(OCC(=O)Nc2ccc3c(c2)OCO3)c(Cl)c1 | -2.63%
14 | Clc1ccc(-c2nnc(SCc3nc4ccccc4s3)o2)cc1 | 61.6% (active)
15 | CC(C)(C)C1CCC(=NNC(=O)c2cc(-c3ccccc3)n[nH]2)CC1 (stereo unspecified) | 5.96%
16 | O=C(COc1ccc2c3c(c(=O)oc2c1)CCCC3)NCC(O)c1ccccc1 (stereo unspecified) | -3.53%
17 | COc1ccc(CNC(=O)C(C)NCc2ccccc2Cl)cc1 (stereo unspecified) | -9.04%
18 | Fc1ccc(-c2ccc(-c3nn4c(-c5ccco5)nnc4s3)o2)cc1 | 26.5% (active)
19 | COc1ccc(CN2CN(C3CCCC3)CSC2=S)cc1 | 17.5%
20 | CCc1cc(C(N)=O)c(NC(=O)c2ccc(OC)cc2)s1 | 33.1% (active)
21 | O=[N+]([O-])c1ccc(O)c(/C=N/Nc2ccccc2[N+](=O)[O-])c1 | 33.7% (active)
22 | CC1(C(=O)N/N=C/c2cc3c(cc2Br)OCO3)CC1(Br)Br (stereo unspecified) | -11.8%
23 | CCN(CC(=O)Nc1ccc(C)c(S(=O)(=O)N(C)C)c1)Cc1ccccc1 | 12.4%
24 | Cc1cc(NC(=O)CSCc2ccccc2C)no1 | 48.6%

Row | SMILES | inhibition
25 | Cc1ccnc(NC(=O)CCNS(=O)(=O)c2ccc(C)c(C)c2)c1 | 75.2% (active)
26 | CCCCN(C)CCCNC(=O)c1cc(-c2cccs2)nc2ccccc12 | -4.77%
27 | COc1ccc(-c2n[nH]c3c2CN(C(=O)c2ccc(F)cc2)CC3)cc1 | -7.56%
28 | COc1ccc(NC(=O)[C@H](NC(=O)[C@@H]2Cc3ccccc3CN2)c2ccccc2)cc1 | -2.7%
29 | O=C(CN1CCN(Cc2ccccc2)CC1)Nc1ccc(F)c(F)c1 | 14.5%
30 | CC1(C)Cc2c(cnn2-c2cccc(F)c2)C(NC(=O)c2cc[n+]([O-])cc2)C1 (stereo unspecified) | -5.88%
31 | CCOC(=O)c1c(NC(=O)C2CCN(S(=O)(=O)c3ccc(Cl)cc3)CC2)sc2c1CCCC2 | 45.1% (active)
32 | CC(C)c1ccc2oc(=O)cc(CN3CCN(Cc4ccccc4)CC3)c2c1 | -3.05%
33 | CCOc1ccc(N(CC(=O)NCCOc2ccccc2OC)S(=O)(=O)c2ccccc2)cc1 | 21.1%
34 | O=S(=O)(Nc1cccc(-n2cnnn2)c1)c1cnc(Cl)c(Cl)c1 | -9.74%
35 | O=C(Nc1ncc([N+](=O)[O-])s1)C1COc2ccccc2O1 (stereo unspecified) | 93.4% (active)
36 | Cc1ccc(NC(=O)CSc2cccc3cccnc23)c(C)c1 | 21.1%
37 | COc1ccccc1NC(=O)C1CCN(C(=O)c2ccc(C(C)(C)C)cc2)CC1 | 18.1%
38 | N/C(=N\OC(=O)Cc1ccc([N+](=O)[O-])cc1)c1ccccn1 | 124% (active)
39 | CCCC(=O)n1nc(-c2ccccc2)nc1N | 17.2%
40 | CC(=O)N1c2ccc(S(=O)(=O)N3CCCC(C(=O)NCc4ccc(Cl)cc4)C3)cc2CC1C (stereo unspecified) | 8.69%
41 | CCOc1ccc(S(=O)(=O)N2CCCC(C(=O)N3CCC(C(N)=O)CC3)C2)cc1Cl (stereo unspecified) | 15.1%
42 | CCn1c(SCC(=O)NC2CC2)nnc1-c1ccccn1 | -11.7%
43 | CCCOC1CCCN(C(=O)c2cc(COc3cncc(Cl)c3)on2)C1 (stereo unspecified) | 54.4% (active)
44 | O=C(NNC(=O)c1ccccc1[N+](=O)[O-])Nc1ccccc1C(F)(F)F | -6.67%
45 | COc1ccc(COC(=O)N/N=C(\C)CC(=O)Nc2ccc(Cl)cc2)cc1 | -3.95%
46 | CC1=Nn2c(nnc2-c2ccccc2)SC1 | -3.08%
47 | CCN(CC)CCN1C(=O)C(=O)/C(=C(/O)c2ccccc2)C1c1ccccc1F (stereo unspecified) | 19.4%
48 | Oc1ccc(/C=N/NC2=NCCCCC2)c(O)c1 | 97.5% (active)

Row | SMILES | inhibition
49 | Cc1cccc(NC(=O)N2CCCCCC2)c1C | 46.2%
50 | CC(NC(=O)C1CCCN(S(=O)(=O)c2ccc(-n3cnnn3)cc2)C1)c1ccc(F)cc1 (stereo unspecified) | -5.87%
51 | O=C(O)c1cc(S(=O)(=O)N(Cc2ccccc2)c2cccc(C(F)(F)F)c2)ccc1Cl | -2.31%
52 | Cc1csc(NC(=O)NC2(C(F)(F)F)Oc3ccccc3O2)n1 | 24.4%
53 | Brc1c(CSc2nncc3ccccc23)nc2ccccn12 | 44.5% (active)
54 | CCn1c(CNC(=O)c2cc(OC)c(OC)c(OC)c2)cc2cc(C)ccc21 | 2.16%
55 | Cc1cccc(CCNC(=O)Cn2ncc3c([nH]c4ccc(C)cc43)c2=O)c1 | 15.3%
56 | CC(=O)c1cccc(NC(=O)CN2C(=O)c3cccnc3Oc3ccc(Cl)cc32)c1 | 1.59%
57 | CCN(c1ccccc1)S(=O)(=O)c1cc2c(cc1C)n(C)c(=O)c(=O)n2C | 10.4%
58 | O=C(O)c1cc2c(cc1NC(=O)c1c(F)cccc1Cl)OCCCO2 | -14.4%
59 | COc1ccc(CNc2ccc3c(c2)CCC3)cc1OC | 37.9%
60 | COC(=O)N/N=C/c1ccc(/C=N/NC(=O)OC)cc1 | -9.65%
61 | Cc1ccccc1CN1CCNC(=O)C1CC(=O)NCCC1=CCCCC1 (stereo unspecified) | -8.04%
62 | COc1ccc(-c2cc(C(=O)NC(Cc3c[nH]c4ccccc34)C(=O)O)c(C)o2)cc1OC (stereo unspecified) | 29.3% (active)
63 | O=C(Nc1ccc(Br)cc1F)C1CC(=O)N(C2CCCCC2)C1 (stereo unspecified) | 0.452%
64 | COC(=O)C1(CCSC)NC(c2ccc(OC)cc2OC)C2C(=O)N(c3cccc(C(C)=O)c3)C(=O)C21 (stereo unspecified) | -5.19%
65 | COc1ccc(N(C)C(=O)CCS(=O)(=O)c2cccc3nsnc23)cc1 | -7.02%
66 | O=C(CN1CCN(S(=O)(=O)/C=C/c2ccccc2)CC1)Nc1ccc(N2CCOCC2)cc1 | -7.43%
67 | Cc1onc(-c2ccccc2Cl)c1C(=O)NCCn1ccc2ccccc21 | -2.64%
68 | CCc1cccc(C)c1NS(=O)(=O)c1c(C)nc2sccn2c1=O | -3.6%
69 | CC1CCN(CC(=O)c2c[nH]c3ccccc23)CC1 | 15.1%
70 | COc1cccc2sc(N(CCCN(C)C)C(=O)CCS(=O)(=O)c3ccccc3)nc12 | 8.49%
71 | COc1ccc(-c2nn(-c3ccccc3)cc2C(=O)Nc2nc(CC(C)=O)ns2)cc1 | -2.47%
72 | Cc1n[nH]c(=O)c2c1nnn2Cc1ccc(F)cc1 | 14.5%

Row | SMILES | inhibition
73 | CN(C)S(=O)(=O)N1CCC(Oc2cccc(C(=O)NCCCC3CCCC3)c2)CC1 | 56.6% (active)
74 | Cn1c(CNc2nc(-c3ccccc3)cs2)nnc1SCC(=O)c1ccccc1 | -0.789%
75 | Cc1cccc(COc2ccccc2/C=N/Nc2ccc([N+](=O)[O-])cc2)c1 | -8.03%
76 | O=C(NC1CCC(O)CC1)c1ccccc1OCc1ccc(F)cc1 (stereo unspecified) | -2.79%
77 | COc1cc(C2/C(=C(\O)c3ccc4c(c3)CC(C)O4)C(=O)C(=O)N2c2nnc(C)s2)cc(OC)c1OC (stereo unspecified) | -6.77%
78 | CC(C)CC(=O)NC(=S)Nc1cc(C(=O)O)ccc1Cl | 30.7%
79 | Cc1c(NC(=O)Nc2cccc([N+](=O)[O-])c2)c(=O)n(-c2ccccc2)n1C | -5.21%
80 | Cc1ccc(NC(=O)c2sccc2C)cc1[N+](=O)[O-] | 87.3% (active)
81 | COCC1CCN(C(=O)CCc2nnc(C3(c4ccc(Cl)cc4)CCC3)o2)C1 (stereo unspecified) | 59.4% (active)
82 | Cc1ccc(N(CC(=O)NC2CCCCC2)C(=O)CCCC(=O)Nc2ccccn2)c(C)c1 | -5.94%
83 | S=C(Nc1ccc(Br)cc1)NC1CCN(Cc2ccccc2)CC1 | -5.49%
84 | CCOc1ccccc1N1C(=O)CC(Sc2nccc(C)n2)C1=O (stereo unspecified) | 10.8%
85 | COc1ccc(CNC(=O)c2ccc(Br)s2)cc1OC | 31.8%
86 | CCOC(=O)CSc1nc2ccc(C)cc2[nH]1 | 46.5%
87 | O=c1[nH]c(=S)n(C2CC2)c(O)c1/C=N/N1CCOCC1 | -6.68%
88 | CCCCC[C@H]1CN(C2CCCCC2)C(=O)[C@@H]1CC(=O)NCc1ccc(OC)cc1 | -2.81%
89 | Nc1ccccc1Sc1ccc(C(F)(F)F)cc1[N+](=O)[O-] | -8.21%
90 | CN(C)CCOC1c2ccccc2-c2ccccc21 | -5.07%
91 | CCOc1ccc(S(=O)(=O)N2CCN=C2Cc2ccccc2)cc1C | -2.53%
92 | CN(C)/C(=N\OC(=O)c1ccccc1)c1nonc1N | -8.6%
93 | CN(c1ccccc1)S(=O)(=O)c1ccc2[nH]c(=O)[nH]c2c1 | 21.5%
94 | Cc1c(C(N)=O)sc2ncn(CCOc3ccccc3)c(=O)c12 | 59.8%
95 | Cc1ccccc1C(=O)N1CCN(c2ccc(NC(=O)c3cccs3)cc2)CC1 | -18.3%
96 | Cc1ccc2c(=O)cc(C(=O)NCCc3ccc(S(N)(=O)=O)cc3)oc2c1C | 3.06%
